“And” between values parts separate entries of the source, which are not always exact repeats. Equal values may be shown once. In all, about 2,900 compounds were measured (“NF-kB SEAP reporter activity, fold change vs agonist alone”: median about 0.99, highest 2% from about 2.6 on). This is one part of a sample in which the highest values are shown more often than they occur.
Columns and labels:
RAW-Dual [1] = assay: NF-kB SEAP reporter activity, fold change vs agonist alone; cytotoxicity flag (confluency mask): not cytotoxic; higher = enhanced NF-kB activity
Summary of the method: (§1)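 RAW-Dual macrophages were seeded in DMEM at 50,000 cells/well in 384-well plates, given 50 nL of library stock by pin tool, and given a PRR agonist 1 h later. Plates were held at 37 °C, 5% CO2 for 20 hours, after which supernatant was read for IRF by QuantiLuc luminescence and for NF-κB by QuantiBlue absorbance at 620 nm. Reporter activity is expressed as fold change over wells that received agonist alone. A well was called cytotoxic when IncuCyte confluency fell below 70% of agonist controls in both mask sets.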

RAW-Dual [2] = assay: NF-kB SEAP reporter activity, fold change vs agonist alone; higher = enhanced NF-kB activity; conditions: library stock concentration (final ~1000-fold dilution): 10 mM
Summary of the method: as §1

RAW-Dual [3] = assay: NF-kB SEAP reporter activity, fold change vs agonist alone; cytotoxicity flag (confluency mask): cytotoxic (confluency <70% of control); higher = enhanced NF-kB activity
Summary of the method: as §1

[4] = agonist: ODN 1826 (TLR9) 0.5 ug/mL
[5] = agonist: Pam2CSK4 (TLR2/6) 0.1 ug/mL
[6] = agonist: Pam3CSK4 (TLR2/1) 0.1 ug/mL
[7] = cytotoxicity flag (confluency mask): not cytotoxic, agonist: Imiquimod (TLR7) […]
[8] = cytotoxicity flag (confluency mask): not cytotoxic, agonist: MPLA (TLR4) […]

CCOC(=O)/C=C/c1ccc(O)c(O)c1 (library stock concentration (final ~1000-fold dilution): 10 mM)
NF-kB SEAP reporter activity (RAW-Dual [1]; agonist: LPS (TLR4) 0.1 ug/mL): 0.633 and 0.814 | NF-kB SEAP reporter activity (RAW-Dual [1]; [4]): 0.407 and 0.651 | NF-kB SEAP reporter activity (RAW-Dual [1]; [5]): 0.658 and 0.524 | NF-kB SEAP reporter activity (RAW-Dual [1]; [6]): 0.563 and 0.481

NS(=O)(=O)NCCNc1nonc1C(=Nc1ccc(F)c(Br)c1)NO (library stock concentration (final ~1000-fold dilution): 10 mM)
NF-kB SEAP reporter activity (RAW-Dual [1]; agonist: LPS (TLR4) 0.1 ug/mL): 1.01 | NF-kB SEAP reporter activity (RAW-Dual [1]; [4]): 0.936 | NF-kB SEAP reporter activity (RAW-Dual [1]; [5]): 0.922 | NF-kB SEAP reporter activity (RAW-Dual [1]; [6]): 0.961

NS(=O)(=O)NCCNc1nonc1C(=Nc1ccc(F)c(Br)c1)NO
NF-kB SEAP reporter activity (RAW-Dual [2]; [7]): 0.862 | NF-kB SEAP reporter activity (RAW-Dual [2]; [8]): 0.907

CCCC(=O)Nc1ccc(OCC(O)CNC(C)C)c(C(C)=O)c1.Cl (stereo unspecified) (library stock concentration (final ~1000-fold dilution): 10 mM)
NF-kB SEAP reporter activity (RAW-Dual [1]; agonist: LPS (TLR4) 0.1 ug/mL): 1.54 | NF-kB SEAP reporter activity (RAW-Dual [1]; [4]): 1.08 | NF-kB SEAP reporter activity (RAW-Dual [1]; [5]): 1.11 | NF-kB SEAP reporter activity (RAW-Dual [1]; [6]): 1.16

CCN(CC)C(=O)Nc1ccc(OCC(O)CNC(C)(C)C)c(C(C)=O)c1.Cl (stereo unspecified)
NF-kB SEAP reporter activity (RAW-Dual [2]; [7]): 2.4 | NF-kB SEAP reporter activity (RAW-Dual [2]; [8]): 2.24

CCN(CC)C(=O)Nc1ccc(OCC(O)CNC(C)(C)C)c(C(C)=O)c1.Cl (stereo unspecified) (library stock concentration (final ~1000-fold dilution): 10 mM)
NF-kB SEAP reporter activity (RAW-Dual [1]; agonist: LPS (TLR4) 0.1 ug/mL): 3.5 | NF-kB SEAP reporter activity (RAW-Dual [1]; [4]): 2.46 | NF-kB SEAP reporter activity (RAW-Dual [1]; [5]): 1.6 | NF-kB SEAP reporter activity (RAW-Dual [1]; [6]): 3.15

CC(C)(C)NCC(O)COc1cccc2c1CCC(=O)N2.Cl (stereo unspecified) (library stock concentration (final ~1000-fold dilution): 10 mM)
NF-kB SEAP reporter activity (RAW-Dual [1]; agonist: LPS (TLR4) 0.1 ug/mL): 1.11 | NF-kB SEAP reporter activity (RAW-Dual [1]; [4]): 1.05 | NF-kB SEAP reporter activity (RAW-Dual [1]; [5]): 1.04 | NF-kB SEAP reporter activity (RAW-Dual [1]; [6]): 1.11

CCCC(=O)Nc1ccc(OCC(O)CNC(C)C)c(C(C)=O)c1.Cl (stereo unspecified)
NF-kB SEAP reporter activity (RAW-Dual [2]; [7]): 1 | NF-kB SEAP reporter activity (RAW-Dual [2]; [8]): 1.08

CC(C)(C)NCC(O)COc1cccc2c1CCC(=O)N2.Cl (stereo unspecified)
NF-kB SEAP reporter activity (RAW-Dual [2]; [7]): 1.02 | NF-kB SEAP reporter activity (RAW-Dual [2]; [8]): 1.07

Cl.N=c1ccn2c(n1)OC1C(O)C(CO)OC12 (stereo unspecified)
NF-kB SEAP reporter activity (RAW-Dual [2]; [7]): 1.8 | NF-kB SEAP reporter activity (RAW-Dual [2]; [8]): 1.42

Cl.N=c1ccn2c(n1)OC1C(O)C(CO)OC12 (stereo unspecified) (library stock concentration (final ~1000-fold dilution): 10 mM)
NF-kB SEAP reporter activity (RAW-Dual [1]; agonist: LPS (TLR4) 0.1 ug/mL): 1.33 | NF-kB SEAP reporter activity (RAW-Dual [1]; [4]): 1.89 | NF-kB SEAP reporter activity (RAW-Dual [1]; [5]): 1.4 | NF-kB SEAP reporter activity (RAW-Dual [1]; [6]): 1.83

Brc1ccc(CCCCn2ccnc2)cc1 (library stock concentration (final ~1000-fold dilution): 10 mM)
NF-kB SEAP reporter activity (RAW-Dual [1]; agonist: LPS (TLR4) 0.1 ug/mL): 0.672 and 0.736 | NF-kB SEAP reporter activity (RAW-Dual [1]; [4]): 0.566 and 0.595 | NF-kB SEAP reporter activity (RAW-Dual [1]; [5]): 0.493 and 0.552 | NF-kB SEAP reporter activity (RAW-Dual [1]; [6]): 0.585 and 0.645

CN(C)C(=O)CCSC(SCCC(=O)O)c1cccc(C=Cc2ccc3ccc(Cl)cc3n2)c1 (stereo unspecified) (library stock concentration (final ~1000-fold dilution): 10 mM)
NF-kB SEAP reporter activity (RAW-Dual [1]; agonist: LPS (TLR4) 0.1 ug/mL): 1.5 | NF-kB SEAP reporter activity (RAW-Dual [1]; [4]): 1.12 | NF-kB SEAP reporter activity (RAW-Dual [1]; [5]): 0.936 | NF-kB SEAP reporter activity (RAW-Dual [1]; [6]): 0.945

CN(C)C(=O)CCSC(SCCC(=O)O)c1cccc(C=Cc2ccc3ccc(Cl)cc3n2)c1 (stereo unspecified)
NF-kB SEAP reporter activity (RAW-Dual [2]; [7]): 0.973 | NF-kB SEAP reporter activity (RAW-Dual [2]; [8]): 1.05

Cc1cc(N2CCOCC2)cc2[nH]c(-c3c(NCC(O)c4cccc(Cl)c4)cc[nH]c3=O)nc12 (stereo unspecified) (library stock concentration (final ~1000-fold dilution): 10 mM)
NF-kB SEAP reporter activity (RAW-Dual [1]; agonist: LPS (TLR4) 0.1 ug/mL): 0.682 | NF-kB SEAP reporter activity (RAW-Dual [1]; [4]): 3.16 | NF-kB SEAP reporter activity (RAW-Dual [1]; [5]): 0.436 | NF-kB SEAP reporter activity (RAW-Dual [1]; [6]): 0.595

Cc1cc(N2CCOCC2)ccc1Nc1nc(NC2CCCCC2)c2nc[nH]c2n1 (library stock concentration (final ~1000-fold dilution): 10 mM)
NF-kB SEAP reporter activity (RAW-Dual [1]; agonist: LPS (TLR4) 0.1 ug/mL): 1.44 | NF-kB SEAP reporter activity (RAW-Dual [1]; [4]): 0.814 | NF-kB SEAP reporter activity (RAW-Dual [1]; [5]): 1 | NF-kB SEAP reporter activity (RAW-Dual [1]; [6]): 0.926

Cc1cc(N2CCOCC2)ccc1Nc1nc(NC2CCCCC2)c2nc[nH]c2n1
NF-kB SEAP reporter activity (RAW-Dual [2]; [7]): 0.925 | NF-kB SEAP reporter activity (RAW-Dual [2]; [8]): 1.04

Cc1cc(N2CCOCC2)cc2[nH]c(-c3c(NCC(O)c4cccc(Cl)c4)cc[nH]c3=O)nc12 (stereo unspecified)
NF-kB SEAP reporter activity (RAW-Dual [2]; [7]): 2.06 | NF-kB SEAP reporter activity (RAW-Dual [2]; [8]): 0.802

CNC(=O)c1ccccc1Nc1nc(Nc2ccc(N3CCOCC3)cc2OC)ncc1Cl (library stock concentration (final ~1000-fold dilution): 10 mM)
NF-kB SEAP reporter activity (RAW-Dual [1]; agonist: LPS (TLR4) 0.1 ug/mL): 0.332 | NF-kB SEAP reporter activity (RAW-Dual [1]; [4]): 0.296 | NF-kB SEAP reporter activity (RAW-Dual [1]; [5]): 0.134 | NF-kB SEAP reporter activity (RAW-Dual [1]; [6]): 0.246

CNC(=O)c1ccccc1Nc1nc(Nc2ccc(N3CCOCC3)cc2OC)ncc1Cl
NF-kB SEAP reporter activity (RAW-Dual [2]; [7]): 0.466 | NF-kB SEAP reporter activity (RAW-Dual [2]; [8]): 0.594

Cl.NC12CC3CC(CC(C3)C1)C2
NF-kB SEAP reporter activity (RAW-Dual [2]; [7]): 0.884 | NF-kB SEAP reporter activity (RAW-Dual [2]; [8]): 1.08

Cl.NC12CC3CC(CC(C3)C1)C2 (library stock concentration (final ~1000-fold dilution): 10 mM)
NF-kB SEAP reporter activity (RAW-Dual [1]; agonist: LPS (TLR4) 0.1 ug/mL): 1.03 | NF-kB SEAP reporter activity (RAW-Dual [1]; [4]): 0.798 | NF-kB SEAP reporter activity (RAW-Dual [1]; [5]): 0.873 | NF-kB SEAP reporter activity (RAW-Dual [1]; [6]): 1.02

Cc1ccc(NC(=O)c2ccc(CN3CCN(C)CC3)cc2)cc1Nc1nccc(-c2cccnc2)n1
NF-kB SEAP reporter activity (RAW-Dual [2]; [7]): 1.31 | NF-kB SEAP reporter activity (RAW-Dual [2]; [8]): 1.69

Cc1ccc(NC(=O)c2ccc(CN3CCN(C)CC3)cc2)cc1Nc1nccc(-c2cccnc2)n1 (library stock concentration (final ~1000-fold dilution): 10 mM)
NF-kB SEAP reporter activity (RAW-Dual [1]; agonist: LPS (TLR4) 0.1 ug/mL): 1.23 | NF-kB SEAP reporter activity (RAW-Dual [1]; [4]): 0.212 | NF-kB SEAP reporter activity (RAW-Dual [1]; [5]): 1.55 | NF-kB SEAP reporter activity (RAW-Dual [1]; [6]): 1.42

Nc1ccccc1NC(=O)c1ccc(CNC(=O)OCc2cccnc2)cc1 (library stock concentration (final ~1000-fold dilution): 10 mM)
NF-kB SEAP reporter activity (RAW-Dual [1]; agonist: LPS (TLR4) 0.1 ug/mL): 1.22 | NF-kB SEAP reporter activity (RAW-Dual [1]; [4]): 1.02 | NF-kB SEAP reporter activity (RAW-Dual [1]; [5]): 1.07 | NF-kB SEAP reporter activity (RAW-Dual [1]; [6]): 1.14

Nc1ccccc1NC(=O)c1ccc(CNc2nccc(-c3cccnc3)n2)cc1 (library stock concentration (final ~1000-fold dilution): 10 mM)
NF-kB SEAP reporter activity (RAW-Dual [3]; agonist: LPS (TLR4) 0.1 ug/mL): 5.7 | NF-kB SEAP reporter activity (RAW-Dual [3]; [4]): 3.2 | NF-kB SEAP reporter activity (RAW-Dual [3]; [5]): 0.984 | NF-kB SEAP reporter activity (RAW-Dual [3]; [6]): 1.9

Nc1ccccc1NC(=O)c1ccc(CNC(=O)OCc2cccnc2)cc1
NF-kB SEAP reporter activity (RAW-Dual [2]; [7]): 0.921 | NF-kB SEAP reporter activity (RAW-Dual [2]; [8]): 1.06

Nc1ccccc1NC(=O)c1ccc(CNc2nccc(-c3cccnc3)n2)cc1
NF-kB SEAP reporter activity (RAW-Dual [2]; cytotoxicity flag (confluency mask): cytotoxic (confluency <70% of control), agonist: Imiquimod (TLR7) […]): 2.7 | NF-kB SEAP reporter activity (RAW-Dual [2]; cytotoxicity flag (confluency mask): cytotoxic (confluency <70% of control), agonist: MPLA (TLR4) […]): 2.58

From the supplement of paper PMC10037445
